Screening results as filed in PubChem BioAssay.
ALOX12 inh: Primary qHTS assay for inhibitors of human arachidonate 12S-lipoxygenase (ALOX12): Round 2 | purified 12hLO, xylenol orange hydroperoxide absorbance | Potency, µM (series often up to 108 µM), inactives show at the highest dose activity change, negative = inhibition, most hits filed as inhibitors | actives 1.1% (n = 580,000); also: % is scaled to controls: 0 for no effect and ±100 for the full control effect
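Purified human 12hLO at 150 nM in 25 mM Hepes, 0.01% Triton X-100, pH 7.0, preincubated 15 min at room temperature with compound. Reaction started with 40 uM arachidonic acid, 30 min at room temperature. Hydroperoxide measured by Fe-xylenol orange, 573/405 nm absorbance ratio.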
G9a block: qHTS Assay for Inhibitors of Histone Lysine Methyltransferase G9a; Histone-lysine N-methyltransferase EHMT2 (Homo sapiens), Q96KQ7; G9a H3K9 monomethylation, AlphaScreen, 2 h; Potency, µM (top dose mostly 102 µM), without a hit: at the top dose activity, negative = inhibition, actives largely listed as inhibitors; actives 8.8% (n = 350,000); also: % is scaled to controls: 0 for no effect and ±100 for the full control effect; nearly all actives have a fitted effect of over 75% in size
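Step 1: enzyme (final 20 nM) with compound, 15 min RT. Step 2: substrate peptide 500 nM and SAM 20 uM, 2 h RT. Step 3: anti-H3K9me1 antibody and AlphaScreen beads, 10 min, then plate read.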
JMJD2A Tudor: qHTS Assay for Inhibitors of JMJD2A-Tudor Domain; actives 4.4% (n = 390,000); Potency, µM (titrated, usually from 114 µM), without a hit: at the top dose activity change, negative = inhibition, most hits filed as inhibitors; Lysine-specific demethylase 4A (Homo sapiens), O75164; AlphaScreen JMJD2A-Tudor / H3K4me3 peptide binding; also: % is scaled to controls: 0 for no effect and ±100 for the full control effect; nearly all actives have a fitted effect of over 50% in size
PLK1 PBD block: qHTS for Inhibitors of PLK1-PDB (polo-like kinase 1 - polo-box domain): Primary Screen; Serine/threonine-protein kinase PLK1 (Homo sapiens), P53350; Plk1 PBD binding of FITC phosphopeptide, fluorescence polarization; Potency, µM, without a hit: max response, negative = inhibition, actives largely listed as inhibitors; actives 2.8% (n = 360,000); AID 720504, 2013; also: series mostly up to about 57 µM; % is scaled to controls: 0 for no effect and ±100 for the full control effect; nearly all actives have a fitted effect of over 65% in size
Target sequence (P53350 whole entry, looked up, the tested form may be a part): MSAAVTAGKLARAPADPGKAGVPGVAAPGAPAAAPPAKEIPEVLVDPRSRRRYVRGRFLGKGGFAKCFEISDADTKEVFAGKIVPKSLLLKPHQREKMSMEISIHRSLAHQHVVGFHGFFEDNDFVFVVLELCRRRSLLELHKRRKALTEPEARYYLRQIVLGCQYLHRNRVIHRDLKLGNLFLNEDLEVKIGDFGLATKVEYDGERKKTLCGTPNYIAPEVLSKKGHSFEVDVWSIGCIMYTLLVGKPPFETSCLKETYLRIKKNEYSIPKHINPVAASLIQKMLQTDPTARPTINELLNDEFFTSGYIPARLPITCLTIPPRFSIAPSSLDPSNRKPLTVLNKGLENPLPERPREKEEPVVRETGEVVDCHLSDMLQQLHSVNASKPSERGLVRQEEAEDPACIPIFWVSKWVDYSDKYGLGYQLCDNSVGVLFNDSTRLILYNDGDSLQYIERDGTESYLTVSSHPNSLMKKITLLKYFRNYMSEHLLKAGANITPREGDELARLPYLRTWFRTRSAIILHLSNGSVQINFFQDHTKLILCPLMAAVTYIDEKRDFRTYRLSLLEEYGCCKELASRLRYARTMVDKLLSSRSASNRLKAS
BAZ2B block: qHTS Assay for Inhibitors of BAZ2B | AlphaScreen BAZ2B-H3K14Ac peptide displacement | Potency, µM (highest dose often 114 µM), for inactives: at the highest dose activity change, negative = inhibition, hits mostly inhibitors | actives 4.4% (n = 360,000) | AID 504333, 2011; also: % is scaled to controls: 0 for no effect and ±100 for the full control effect; nearly all actives have a fitted effect of over 60% in size
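Complex of BAZ2B and biotin-H3K14Ac (50 nM apiece) forms over 30 min at RT, then faces library compounds up to 110 uM for another 30 min; AlphaScreen beads added, 20 min dark incubation, luminescence read.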
HP1b chromo inh: HTS for Inhibitors of HP1-beta Chromodomain Interactions with Methylated Histone Tails; Chromobox protein homolog 1 (Homo sapiens), P83916; AlphaScreen HP1-beta / biotin-H3K9me3 peptide binding; Potency, µM (titrated, usually from 114 µM), for the others: top-dose activity change, negative = inhibition, actives largely listed as inhibitors; actives 0.56% (n = 390,000); AID 540317, 2011; also: nearly all actives have a fitted effect of over 70% in size
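HP1-beta protein (50 nM final) preincubated 30 min at room temperature with biotinylated H3(1-18)K9me3 peptide (50 nM) in PBS pH 7.4, 0.01% Tween-20, then compound added for 30 min. AlphaScreen streptavidin donor/nickel chelate acceptor beads (10 ug/mL final), 30 min dark, luminescence read.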
* marks the source's active call; other numbers are inactive results; u = inconclusive; x = not tested or not shown; ! = not confirmed by another sample; [ ] = another dose, or the depositor's remark. Most compounds without a hit are left out; they make up all but 9% or so of the library. Calls follow the shape of the dose curve; as a rule, active = well fitted curve in the direction sought with a large enough effect; inconclusive = small, poorly fitted or top-dose-only effect, or another doubt; inactive = no such curve, though single readings can be large; an effect the other way counts as inactive or inconclusive. Potency is read from the fitted curve at half-maximal effect.

SMILES	ALOX12 inh	G9a block	JMJD2A Tudor	PLK1 PBD block	BAZ2B block	HP1b chromo inh
CSc1cccc(Nc2ccc(S(=O)(=O)N3CCOCC3)cc2[N+](=O)[O-])c1	2%	u	u	-4%	u	-14%
COc1ccc(C(=O)N2CCC(N3CCCCCC3=O)CC2)cc1	13%[176 µM]	x	x	x	x	x
Cc1ccc(S(=O)(=O)c2nc(-c3cccs3)oc2SC(C)c2ccccc2)cc1 (stereo not given)	u	u	-2%	x	-2%	39%
N#C/C(=C/c1ccccc1)C(=O)c1c[nH]c2cc(F)ccc12	-17%	x	x	x	x	x
CCC(C(=O)NCc1nnc2c(-c3nc(C)no3)cccn12)c1ccccc1 (stereo not given)	72%	x	x	x	x	x
CC(C)OC(=O)CC1C(=O)NCCN1C(=S)NC(=O)c1ccc(F)cc1 (stereo not given)	-21%	40µM*	-14%	-8%	-20%	41%
Cc1ccc(S(=O)(=O)Nc2nc3c(s2)C(=O)CC(C)(C)C3)cc1	u	50µM*	-7%	-15%	-37%	27%
CCS(=O)(=O)c1ncc(Cl)c(C(=O)Nc2c(C(=O)Nc3cccc(C)c3)oc3ccccc23)n1	-21%	u	-1%	x	0%	25%
COCCNC(=O)/C(C#N)=C/c1ccccc1Br	-14%	4%	18µM*	24µM*	-13%	-3%
CNC(=O)c1c(NC(=O)c2cc(=O)c3ccccc3o2)sc2c1CCC2	0%	1%[59 µM]	-3%	x	3%	26%[57 µM]
CC(=O)Nc1ccc2c(c1)C(=Nc1ccccc1)c1ccccc1-2	7%	x	35µM*	-6%	x	-26%[57 µM]
N#Cc1ccccc1S(=O)(=O)N1CCC(Oc2ccc(-n3cnnn3)cc2)CC1	-15%	-16%[59 µM]	-19%	x	-8%	-2%
CC(NC(=O)Cc1ccccc1F)c1ccc(F)cc1 (stereo not given)	0%	13%	-5%[11.4 µM]	24µM*	-16%	-4%
Cc1ccc(CNc2oc(-c3cccs3)nc2C#N)cc1	u	50µM*	-35%	3%	u	u
Cc1ccc(S(=O)(=O)NCC(=O)OCC(=O)c2cc(C)n(-c3ccccc3)c2C)cc1	-12%	u	-23%	5%	u	-18%
Cc1cc(=O)[nH]c(NN)n1	-38%	x	-4%[11.4 µM]	u	0%	27%
CCc1ccc(CN(Cc2cccnc2)C(=O)/C=C/c2ccc(OC)cc2)cc1	u	50µM*	-28%	20%	-24%	0%
CCN(CC(=O)Nc1ccc(NC(C)=O)cc1)C(=O)c1ccc(COc2ccc(C(C)(C)C)cc2)cc1	344%	x	u	-2%	x	5%
Cc1cc(C)c(C(=O)N2CCCC(Nc3ccc(F)cc3)C2)o1 (stereo not given)	9%	79µM*	-26%	-7%	u	4%
N#Cc1c(NC(=O)C2CC2)sc2c1CCCCC2	u	89µM*	-3%	-9%	-35%	5%
OC[C@@H]1CN(Cc2ccc3[nH]ccc3c2)C[C@H]1c1ccccn1	71%	x	x	x	x	x
CCOc1ccccc1NC(=O)CC1SC(=N)N(c2ccccc2)C1=O (stereo not given)	-1%	6%	x	x	-10%	x
CCSc1ccc(C(=O)NCC(=O)O)cc1	0%	x	-5%	u	0%	14%
N#CC1=C2Nc3ccccc3N2C(=O)NC1(c1ccccc1)C(F)(F)F (stereo not given)	0%	1%[12.7 µM]	56µM*	24µM*	4%	u
O=C(Nc1ccc(Oc2ccccc2)cc1)c1csc([C@@H]2O[C@H](CO)[C@H](O)[C@H](O)[C@H]2O)n1	0%	x	x	-7%	x	x
SMILES	ALOX12 inh	G9a block	JMJD2A Tudor	PLK1 PBD block	BAZ2B block	HP1b chromo inh
Nc1c(Cl)cc(C2=NCCn3c2c2ccccc2[n+]3[O-])cc1Cl	-17%	u	3.5µM*	0%	u	45%
CCCS(=O)(=O)c1nc(S(=O)(=O)c2ccc(C)cc2)c(N2CCc3ccccc3C2)s1	-20%	35µM*	-10%	-4%	24%	28%
CCN1CCN(Cc2nc3c(c(=O)n(C)c(=O)n3C)n2Cc2ccc(Cl)cc2)CC1	19%	x	x	x	x	x
CCOC(=O)C1(Cc2cccc(Cl)c2)CCCN(C(=O)c2ccco2)C1 (stereo not given)	3%	8%	u	13µM*	-16%[57.1 µM]	12%
COc1ccc(-c2nc3ccc(C)cn3c2Nc2ccc3c(c2)OCO3)cc1	-6%	u	-18%	x	x	8%
COc1ccc(C(=O)N2CCCC(Nc3ccc(F)c(F)c3)C2)c(OC)n1 (stereo not given)	4%	5%	-24%	-1%	-19%	6%
CC(C)(C)NC(=O)C(c1ccco1)N(C(=O)c1ccc(CN2CCOCC2)o1)c1ccccc1 (stereo not given)	5%	11µM*	-5%	1%	2%	8%
O=C(O)C1=NN(c2ccccc2)C(=O)CC1	u	-2%	-3%	4%	u	29%
CCN1CCN(c2cc(C)c3cc(NC(=S)N(C)Cc4ccccc4)ccc3n2)CC1	3%	u	u	3%	-33%	13%
O=C(/C=C/c1ccc(O)c(O)c1)O[C@H](Cc1ccc(O)c(O)c1)C(=O)O	x	u	x	x	3.5µM*	x
CCOC(=O)CC(NC(=O)Cn1nnc(-c2ccccc2C)n1)c1ccc(OC)cc1 (stereo not given)	-1%	u	-23%	x	-20%	38%
CCn1c(C(C)NC(=O)c2cccc(C)c2)n[nH]c1=S (stereo not given)	1%	45µM*	-23%	-6%	-33%	59%
CC1(CCCCc2ccccc2)COc2ccc(C(=O)NC3CCC(O)CC3)cc2N1 (stereo not given)	4%[176 µM]	x	x	x	x	x
O=C(/C=C/c1cccnc1)c1ccc(F)c(F)c1	-5%	40µM*	-4%	-16%	-16%	24%
CCOC(=O)[C@]12CCCC=C1N(Cc1cccc3ccccc13)C(=O)[C@H](CC(=O)NCc1ccccc1)C2	-6%	x	x	-1%	x	x
Brc1ccc(CN2CCCCCC2)cc1	u	x	28µM*	-5%	x	u
COc1cccc(S(=O)(=O)N2CCCN(C)c3ccccc32)c1	22µM*	x	x	x	x	x
